# Only some compounds are listed: those with a hit (about 3% of all), similar ones and a draw of the others.
# Tb PYK inh = T. brucei pyruvate kinase inhibition; Q57TT1; TbPYK enzyme, Kinase-Glo Plus ATP luminescence, 45 min; Potency, µM (doses to about 76.8 µM), for inactives: at the top dose activity, negative = inhibition, most hits filed as inhibitors; 410,000 compounds, 0.12% hits; also: nearly all actives have a fitted effect of over 50% in size
#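 Assay buffer: 50 mM TEA pH 7.2, 100 mM KCl, 10 mM MgCl2, 0.05% BSA, 0.01% Tween-20. Pyruvate kinase from T. brucei plus substrate met compound, then ADP (130 uM final). Luminescence was read post 45 min RT.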
# LmPK inhibitor = LmPK (Leishmania mexicana) enzyme inhibition; purified LmPK, Kinase-Glo ATP luminescence, 1 h; Potency, µM (top dose mostly 57.5 µM), without a hit: at the top dose activity change, negative = inhibition, hits mostly inhibitors; 290,000 compounds, 0.37% hits; AID 1721
# Target sequence (Q27686 whole entry, looked up): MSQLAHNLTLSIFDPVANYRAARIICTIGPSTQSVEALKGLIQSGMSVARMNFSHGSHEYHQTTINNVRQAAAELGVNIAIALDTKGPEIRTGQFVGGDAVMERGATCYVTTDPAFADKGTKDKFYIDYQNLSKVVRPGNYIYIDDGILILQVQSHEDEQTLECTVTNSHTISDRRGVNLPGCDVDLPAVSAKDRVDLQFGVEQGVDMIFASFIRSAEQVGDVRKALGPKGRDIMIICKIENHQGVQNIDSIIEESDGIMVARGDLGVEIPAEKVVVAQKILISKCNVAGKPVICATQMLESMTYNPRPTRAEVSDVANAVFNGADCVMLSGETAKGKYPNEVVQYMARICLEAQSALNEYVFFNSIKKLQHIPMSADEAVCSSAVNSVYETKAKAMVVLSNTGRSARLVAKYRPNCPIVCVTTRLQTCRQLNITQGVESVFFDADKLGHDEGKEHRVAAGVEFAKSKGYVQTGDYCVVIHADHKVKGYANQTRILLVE
#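 Kinase-Glo luminescence read after 1 h RT reaction of 0.1 nM LmPK with 0.5 mM PEP and 0.1 mM ADP. Activity scaled between uninhibited and enzyme-free controls.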
# Sm TGR inh = S. mansoni TGR enzyme inhibition. Q962Y6. purified TGR, DTNB reduction, TNB absorbance 405 nm. Potency, µM (highest dose often 114 µM), inactives show at the highest dose activity change, negative = inhibition, usual class: inhibitors. 360,000 compounds, 3% hits. AID 485364; also: nearly all actives have a fitted effect of over 60% in size
#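 Kinetic colorimetric format: TGR-catalysed, NADPH-driven DTNB reduction monitored via TNB absorbance. Enzyme dispensed at 20 nM; compound exposure 15 min at room temperature before reaction start.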
# RE007 growth inh = less growth of the S. pombe RE007 Vpr strain; S. pombe RE007 Vpr strain, BacTiter-Glo ATP luminescence, 24 h; Potency, µM (top dose mostly 92.2 µM), inactives show top-dose activity change, negative = less growth, actives largely listed as inhibitors; 360,000 compounds, 0.21% hits; AID 651644; active = well fitted falling curve with a large enough effect; inconclusive = small, poorly fitted or top-dose-only effect; inactive = no such curve, though single readings can be large or run the other way; also: nearly all actives have a fitted effect of over 50% in size
#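 Fission yeast strain RE007, carrying one chromosomally integrated HIV-1 vpr copy, was seeded at OD 0.01 in PMG+AL medium with 23 nL pinned compound. After 24 h at 30 °C and 99% humidity, viability was read by BacTiter-Glo luminescence.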
# The depositor's hits bear a star; ? = inconclusive; / = no result given; [ ] = another dose, or the depositor's remark. Unless noted, calls follow the shape of the dose curve; as a rule, active = well fitted curve in the direction sought with a large enough effect; inconclusive = small, poorly fitted or top-dose-only effect, or another doubt; inactive = no such curve, though single readings can be large; an effect the other way counts as inactive or inconclusive. % is scaled to controls: 0 for no effect and ±100 for the full control effect; potency is read from the fitted curve at half-maximal effect.
SMILES,Tb PYK inh,LmPK inhibitor,Sm TGR inh,RE007 growth inh
C/C(=N\NC(=O)c1ccc(-c2ccccc2)cc1)c1ccco1,-5%,-2%,-4%,0%
c1ccc(-c2ccc(-c3ccccn3)nn2)nc1,/,14µM*,0%,/
CCOc1ccc2[nH]c(=O)c(CN(Cc3ccco3)C(CC)c3nnnn3Cc3ccccc3)cc2c1 (configuration not stated),-19%,4%,16µM*,20%
O=C(Cn1nc(Cl)nc1Cl)c1ccccc1,-15%,-1%,1%,-17%
COc1ccc2c(c1)C(=O)/C(=C/C=C/c1ccccc1)CC2,2%,-8%,45µM*,-14%
O=C(N[C@H]1N=C(c2ccccc2F)c2cccc3c2N(CC3)C1=O)c1cc2ccccc2[nH]1,5%,/,/,/
O=C(COC(=O)c1ccc(S(=O)(=O)NCc2ccco2)cc1)NCCC1=CCCCC1,-3%,6%,45µM*,-11%
CCc1ccc(C(=O)c2cn(CC(=O)Nc3cc(OC)ccc3OC)c3nc(C)ccc3c2=O)cc1,4%,/,-1%,/
CCc1oc2ccccc2c1C(=O)c1cc(I)c(O)c(I)c1,-15%,/,/,/
CCc1nnc(NC(=O)c2nc(S(=O)(=O)Cc3ccccc3)ncc2Cl)s1,-8%,-9%,32µM*,10%
CCOC(=O)C1CCN(Cc2ccc(O)c3ncccc23)CC1,-4%,4%,2.8µM*,-8%
C[N+]12CCCC[C@@H]1CCC(=C(c1cccs1)c1cccs1)C2 (some centres not stated),-9%,/,/,/
COCC(C)n1c(COc2ccccc2F)nnc1SCC(=O)Nc1oc(C)c2c(C)n[nH]c(=O)c12 (configuration not stated),?,/,25µM*,-10%
C=CCn1c(SCC(C)=O)nc2scc(-c3ccc(C)o3)c2c1=O,-15%,-11%,16µM*,2%
CCc1ccc(-c2nc3cc(NC(=O)c4ccc(C)c(C)c4)ccc3o2)cc1,12%,/,4%,/
CCCCn1c(O)c2n(c1=O)Cc1ccccc1N=C2c1ccccc1,0%,/,/,8%
COc1ccc(C(NC(=O)/C=C/c2ccco2)c2ccc(OC)c(OC)c2)cc1 (configuration not stated),-11%,-2%,25µM*,-2%
COc1ccc(CNc2nc(-c3ccco3)nn2S(=O)(=O)c2ccc3ccccc3c2)cc1OC,-1%,/,-27%,/
Cc1cc(Nc2c(C)n(C)n(-c3ccccc3)c2=O)n2c(nc3ccccc32)c1C#N,2%,1%,22µM*,-4%
CCOc1ccccc1CNC(=O)c1ccc(NC(=O)N2CC(C)Sc3ccccc32)cc1 (configuration not stated),1%,/,-1%,/
C=CCOc1ccc(C2NC(=S)NC3=C2CCc2ccccc23)cc1 (configuration not stated),-4%,-4%,56µM*,-4%
CC1C(=O)N(Cc2cn(CC3CCCCC3)nn2)CCS(=O)(=O)N1Cc1ccc(-c2cccc(CO)c2)cc1 (configuration not stated),-4%,/,/,16%
COC(=O)C1=C(C)N(c2cccc(OC)c2)C(=O)/C1=C\c1ccco1,11%,-2%,35µM*,-1%
Cc1ccc(-c2nc3ncccn3c2Nc2ccc3c(c2)OCCO3)o1,2%,-4%,50µM*,10%
COc1ccc(N2CCN(CC(=O)c3ccc(Cl)cc3)CC2)cc1,-12%,-1%,11µM*,1%
SMILES,Tb PYK inh,LmPK inhibitor,Sm TGR inh,RE007 growth inh
CC(=O)OC(C(=O)NCc1ccco1)c1ccncc1 (configuration not stated),9%,-1%,45µM*,-11%
CCOc1ccc2oc(C(=O)N(C)CCc3ccc(OC)c(OC)c3)c(C)c2c1,-4%,/,-19%,1%
O=C(c1ccc2c(c1)N(Cc1cccc(Cl)c1)C(=O)c1ccccc1S2=O)N1CCN(c2cccc(C(F)(F)F)c2)CC1 (configuration not stated),-2%,/,1%,/
CCOc1ccc(/C=C2\SC(=S)N(C)C2=O)cc1OC,-13%,3%,0%,8%
CCCn1c(/C=C/c2ccccc2)nc2ccccc21,-9%,?,-116%,-12%
O=C(Nc1ccccc1Sc1ccccc1)C1CCCO1 (configuration not stated),0%,3%,45µM*,13%
C[C@H](CO)N1C[C@H](C)[C@H](CN(C)Cc2cccc(C(F)(F)F)c2)OCc2ccccc2-c2c(n(C)c3ccccc23)C1=O,-1%,/,/,-26%
COc1cc(OC)c(OC)cc1CN1CCN(c2ccc(F)cc2)CC1,24%,-4%,3%,-3%
O=C1CC(N2CCN(c3ccccn3)CC2)C(=O)N1c1ccc(F)cc1 (configuration not stated),2%,6%[11.5 µM],?,?
CCOC(=O)C1(C)CCCN(C(=O)c2ccc(C)c(F)c2)C1 (configuration not stated),3%,/,/,11%
O=c1cc(O)c2ccc(O)cc2o1,2%,4%,0%,-7%
O=C(c1nc2ccc(Cl)cn2c1CN1CCC[C@H]1CO)N1CCCCCCC1,1%,1%,45µM*,-5%
COc1ccc(CN2CCNC(=O)C2CC(=O)NCc2cc(C)n(C)n2)c(F)c1 (configuration not stated),-3%,-8%,20µM*,3%
CCc1ccc(CNC(=O)c2ccc(CS(=O)(=O)Cc3ccccc3C)o2)cc1,-1%,/,-2%,/
CC(=O)Nc1nnc(SCc2cc(=O)c3cc(C)ccc3[nH]2)s1,-8%,/,-3%,/
O=C1CCCc2cc(S(=O)(=O)N3CCCC(C(=O)NCc4ccccc4Cl)C3)ccc2N1 (configuration not stated),-14%,/,9%,/
Cc1ccc(NC(=S)Nc2cccc(S(=O)(=O)Nc3c(C)n(C)n(-c4ccccc4)c3=O)c2)cc1,-4%,4%,50µM*,-6%
COc1cc(NC(=O)CC2C(=O)OCCN2Cc2ccccc2)cc(OC)c1 (configuration not stated),0%,/,-31%,/
Cc1c(C)c2c(cc(C)c3c(-c4ccc(Br)cc4)coc32)oc1=O,-3%,/,5%,/
CCOc1ccc(N2C(=O)c3[nH]nc(-c4ccc(OC)cc4)c3C2c2cccs2)cc1 (configuration not stated),-6%,/,-2%,/
CCOC(=O)c1c(NC(=O)CSc2cn(CCNC(=O)c3ccccc3OC)c3ccccc23)sc2c1CCC2,-2%,/,5%,/
CCC(c1nnnn1Cc1ccco1)N(CCN1CCOCC1)Cc1cc2cc(C)ccc2[nH]c1=O (configuration not stated),-10%,4%,45µM*,3%
O=C(NCc1ccco1)c1ccc(-c2cccc(Cl)c2)o1,22%,9%,32µM*,-10%
Cc1ccccc1NC1c2ccccc2C(=O)N1Cc1ccco1 (configuration not stated),-12%,12%,20µM*,10%
Cc1ccc(CN2CCN(Cc3ccncc3)CC2CCO)o1 (configuration not stated),1%,-6%,20µM*,-19%
CCOC(=O)c1c(C)oc2c1c(C=NCCO)c(O)c1ccccc12,-5%,-6%,40µM*,14%
COc1cc(NC(=O)CN2C(=O)C(c3ccc(C)cc3)=NC23CCCCCC3)cc(OC)c1,0%,/,-5%,/
CN(C)c1ccc(/C=N/NC(=O)c2ccco2)cc1,-19%,16µM*,-12%,-27%

# Source: PubChem BioAssay
